According to PubChem BioAssay (NCI):
Compounds without any hit were thinned out: in the full panel of roughly 79,000, 15% have a hit. Activity calls are given as the source filed them. No stated cut-off is given here; in the data, active means growth inhibition above about 70%; inactive means the rest. Residues, ends and D or L forms follow the SMILES beside them. *: point of attachment. Fmoc = O=C(OCC1c2ccccc2-c2ccccc21)*; Boc = CC(C)(C)OC(=O)*

Experiment: NCI Yeast Anticancer Drug Screen. Data for the wt1 strain (AID 149);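 further: 0% = growth of vehicle-treated wt1 cultures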
Conditions: S. cerevisiae wt1 strain (SPY 50644) growth inhibition; at 33.0 µM; active compounds read high
In short: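 Yeast wt1 strain exposed to compounds; growth inhibition measured relative to vehicle-treated controls.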

**Q.** With CC(C)OP(=O)(OC(C)C)/C(Cl)=N/Nc1ccc([N+](=O)[O-])cc1 as the molecule, how does the growth inhibition read?
**A.** Its growth inhibition is 38% (inactive).

**Q.** With CCCCCCNCCCNc1c2cc(OC)ccc2nc2cccc([N+](=O)[O-])c12 as the molecule, how does the growth inhibition read?
**A.** Its growth inhibition is 59% (inactive).

**Q.** Which growth inhibition does the source give for CN(C)CCNCCCNc1c2ccccc2nc2cccc([N+](=O)[O-])c12 here?
**A.** The growth inhibition was 20% (inactive).

**Q.** Which growth inhibition does the source give for O=[N+]([O-])c1ccc(/C=C\c2ccc3c(c2)OCO3)c([N+](=O)[O-])c1 here?
**A.** Its growth inhibition is 6% (inactive).

**Q.** For O=C1c2ccccc2N2OC3(N4CCCC4)CCCCC3C12c1ccccc1 (configuration not stated), which growth inhibition is on record?
**A.** The growth inhibition was 36% (inactive).

**Q.** Which growth inhibition does the source give for CC(C)OC(=O)NNc1cc(Cl)ccc1Cl here?
**A.** The growth inhibition was 34% (inactive).

**Q.** With Cc1oc2ccccc2c(=O)c1Cn1nnc2ccccc21 as the molecule, how does the growth inhibition read?
**A.** The growth inhibition was -6% (inactive).

**Q.** With CC1(C)OC(=O)C(=Cc2ccc([N+](=O)[O-])s2)C(=O)O1 as the molecule, how does the growth inhibition read?
**A.** The growth inhibition was 32% (inactive).

**Q.** Which growth inhibition does the source give for OC(Cc1cccc2ccccc12)CN1CCC(c2ccccc2)CC1 (configuration not stated) here?
**A.** Its growth inhibition is 61% (inactive).

**Q.** With C1=CCN([B-](c2ccccc2)[C+]2CCCCC2)C=C1 as the molecule, how does the growth inhibition read?
**A.** The growth inhibition was 64% (inactive).

**Q.** With CCCNC(=O)OCc1c(COC(=O)NCCC)c(-c2ccc(Cl)c(Cl)c2)n2c1CCC2 as the molecule, how does the growth inhibition read?
**A.** Its growth inhibition is -34% (inactive).

**Q.** For CC1(C)CC(=O)C(C(=O)Nc2cccs2)=C(O)C1, which growth inhibition is on record?
**A.** The growth inhibition was 50% (inactive).

**Q.** With O=C(NO)c1coc2ccccc2c1=O as the molecule, how does the growth inhibition read?
**A.** Its growth inhibition is -3% (inactive).

**Q.** For COc1ccc(C(C)c2cc3c(cc2OCC(C)=O)OCO3)cc1 (configuration not stated), which growth inhibition is on record?
**A.** Its growth inhibition is -8% (inactive).

**Q.** With CCS(=O)(=O)Nc1ccc(Nc2c3ccccc3nc3ccccc23)c(OC)c1 as the molecule, how does the growth inhibition read?
**A.** Its growth inhibition is -4% (inactive).

**Q.** With CC1=NN(C(=O)c2ccccc2O)C(=O)/C1=C/c1ccco1 as the molecule, how does the growth inhibition read?
**A.** Its growth inhibition is 90% (active).

**Q.** For O=C1C=C(Br)C(=O)c2ccccc21, which growth inhibition is on record?
**A.** Its growth inhibition is 99% (active).

**Q.** With C[N+](C)([O-])CCCNc1c2ccccc2nc2cccc([N+](=O)[O-])c12 as the molecule, how does the growth inhibition read?
**A.** Its growth inhibition is 80% (active).

**Q.** Which growth inhibition does the source give for Cc1cccc2c(NCCCN(C)C)c3c([N+](=O)[O-])ccc(C)c3nc12 here?
**A.** The growth inhibition was 95% (active).

**Q.** For OC1(c2ccccc2)C2CC=CC2C1(c1ccccc1)c1ccccc1 (configuration not stated), which growth inhibition is on record?
**A.** The growth inhibition was -7% (inactive).

**Q.** With C[n+]1c(-c2ccc(/C=N/NC(=O)c3ccc(C(=O)N/N=C/c4ccc(-c5cn6ccccc6[n+]5C)cc4)cc3)cc2)cn2ccccc21 as the molecule, how does the growth inhibition read?
**A.** Its growth inhibition is 25% (inactive).

**Q.** For CCN(CC)CCC(=O)Nc1ccc2sc3ccccc3c(=O)c2n1, which growth inhibition is on record?
**A.** Its growth inhibition is 10% (inactive).

**Q.** For O=[N+]([O-])c1ccc2nc(=S)[nH]n2c1, which growth inhibition is on record?
**A.** The growth inhibition was -8% (inactive).

**Q.** With O=C(c1ccccc1)[C@H]1Nc2ccc(Cl)cc2[C@H]2OCCC[C@@H]12 as the molecule, how does the growth inhibition read?
**A.** Its growth inhibition is 24% (inactive).

**Q.** For COc1cc([N+](=O)[O-])c2ncccc2c1Br, which growth inhibition is on record?
**A.** Its growth inhibition is -2% (inactive).

**Q.** With O=S(=O)(c1cccc(C(F)(F)F)c1)N1c2ccccc2-n2cccc2C1c1cccnc1 (configuration not stated) as the molecule, how does the growth inhibition read?
**A.** Its growth inhibition is 92% (active).

**Q.** For CC(C)(C)OC(=O)NCCCCC(NC(=O)C(Cc1c[nH]c2ccccc12)NC(=O)OCC1c2ccccc2-c2ccccc21)C(=O)O (configuration not stated) (Fmoc-Trp-Lys(Boc)-OH; configuration not given here), which growth inhibition is on record?
**A.** The growth inhibition was 2% (inactive).
